Compounds with a hit are over-represented: about 20% of the library has one in this group of screens.
HCMV antiviral – inhibitors of human cytomegalovirus | HFF cells, HCMV-luciferase reporter, 72 h; stronger effect = lower value | activity change, negative = inhibition, % at 57.5 µM | 410,000 compounds, 4.5% hits | AID 1259415; in the data active = activity change below about -60%; inconclusive = no clear call, values can overlap the other calls; inactive = above about -39%
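Cell-based, HFFs, 1000 cells/well, 16 h 37C; cpds in DMSO + HCMV-luc, MOI 1 PFU/cell; 72 h 37C; OneGlo luminescence after 5 min RT; norm. to buffer vs Salinomycin 10uM.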
Shiga inhibitor – inhibitors of Shiga toxin in Vero cells | 290,000 compounds, 9.2% hits | AID 2315 | inhibition, % at 38.7 µM | Vero cells, Shiga toxin protein synthesis inhibition reporter; in the data active = inhibition mostly above about 28%, no sharp cut-off; inactive = mostly below about 43%
Pf growth 48h – P. falciparum growth inhibition at 48 hours (one generation); P. falciparum luciferase growth in erythrocytes, 48 h; Potency, µM (top dose mostly 28.7 µM), actives largely listed as inhibitors; 310,000 compounds, 5.9% hits; AID 504832
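Firefly luciferase activity from engineered P. falciparum reports growth; inhibitors lower the luminescent signal. Cultures contained 2% hematocrit erythrocytes at 0.1% final parasitemia.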
CHX counter – counter-screen for Shiga toxin inhibitors: cycloheximide protein synthesis inhibition | cell reporter, cycloheximide protein synthesis inhibition counterscreen | 300,000 compounds, 12% hits | max response, % | AID 2314; in the data active = max response mostly above about 13%, no sharp cut-off; inactive = mostly below about 14%; also: read at 38.3 µM for the half of the compounds with a filed dose
Pf growth 96h – inhibits malaria parasite growth, 96 h. P. falciparum luciferase reporter growth, 96 h. Potency, µM (highest dose often 28.7 µM), actives largely listed as inhibitors. 320,000 compounds, 6.9% hits. AID 504834
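P. falciparum expressing integrated firefly luciferase grown in erythrocytes (2% hematocrit, 0.05% parasitemia final) with compounds for 96 hours at 37 C, 5% CO2. Growth inhibition read as loss of luminescence after adding luciferase detection reagent.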
A number is an active result. Unless noted, calls follow the shape of the dose curve; as a rule, active = well fitted inhibition curve with a large enough effect; inconclusive = small, poorly fitted or top-dose-only effect, or another doubt; inactive = no such curve, though single readings can be large or run the other way.

CCOc1ccc(-n2nc3c(Cl)nnc(C)c3c2C)cc1 was read as HCMV antiviral inconclusive, Shiga inhibitor inactive, Pf growth 48h 0.329µM, CHX counter inactive and Pf growth 96h 0.522µM.
Screening CCOC(=O)C1(Cc2cccc(F)c2)CCN(CC2CC2)CC1 returned HCMV antiviral inactive, Shiga inhibitor inactive, Pf growth 48h inactive, CHX counter inactive and Pf growth 96h 15µM.
For CCc1nc(SCC(=O)NC2CC2)c2c(C)c(C)sc2n1 the results were HCMV antiviral inactive, Shiga inhibitor inactive, Pf growth 48h inactive, CHX counter inactive and Pf growth 96h 4.7µM.
For COc1ccccc1OCCn1c(=O)sc2ccccc21 the results were HCMV antiviral inactive, Shiga inhibitor inactive, Pf growth 48h inactive, CHX counter inactive and Pf growth 96h inactive.
For CCc1ccc(OCC(=O)N/N=C(\C)c2ccc(O)cc2O)cc1 the results were HCMV antiviral inactive, Shiga inhibitor inactive, Pf growth 48h inactive, CHX counter inactive and Pf growth 96h inactive.
Screening CC1CCN(CCCn2c(=S)[nH]c3c(sc4ccc([N+](=O)[O-])cc43)c2=O)CC1 returned HCMV antiviral inactive, Shiga inhibitor inactive, Pf growth 48h inactive, CHX counter inactive and Pf growth 96h inactive.
Screening Cc1[nH]c2ccccc2c1/C=N/NC(N)=S returned HCMV antiviral inactive, Shiga inhibitor inactive, Pf growth 48h inactive, CHX counter inactive and Pf growth 96h inconclusive.
CCOC(=O)NC(NC(=S)Nc1ccc(OC)cc1)C(Cl)(Cl)Cl (centres undefined) was read as HCMV antiviral inactive, Shiga inhibitor inactive, Pf growth 48h inactive, CHX counter inactive and Pf growth 96h inconclusive.
Screening O=C(C1CC(=O)N(c2ccc3c(c2)OCCO3)C1)N1CCN(c2ccccc2O)CC1 (centres undefined) returned HCMV antiviral inactive, Shiga inhibitor inactive, Pf growth 48h inactive, CHX counter inactive and Pf growth 96h inactive.
Screening O=C(O)C(CCc1ccccc1)N1CCOCC1 (centres undefined) returned HCMV antiviral inactive.
Cc1ccc(Cn2ccnc2SCC(=O)Nc2nc3ccccc3s2)cc1 was read as HCMV antiviral inactive.
Screening CCOc1ccc(C2c3c(oc4ccc(C)cc4c3=O)C(=O)N2c2nc(C)c(C)s2)cc1OC (centres undefined) returned HCMV antiviral inactive.
For NC(=O)C1(N2CCCCC2)CCN(C(=S)Nc2cccc(Cl)c2)CC1 the results were HCMV antiviral inactive, Shiga inhibitor inactive, Pf growth 48h inactive, CHX counter inactive and Pf growth 96h inactive.
For CCCCCOc1ccc(C(=O)NCC2(c3ccccc3)CCOCC2)cc1 the results were HCMV antiviral inactive, Shiga inhibitor inactive, Pf growth 48h 13µM, CHX counter inactive and Pf growth 96h inconclusive.
For Cc1cccc(CC(=O)NC2CCN(C)CC2)c1 the results were HCMV antiviral inactive, Pf growth 48h inactive, CHX counter inactive and Pf growth 96h inconclusive.
`C1=C(CCNc2nnnn2-c2ccccc2)CCCC1` gave HCMV antiviral inconclusive, Shiga inhibitor inactive, Pf growth 48h inactive, CHX counter inactive and Pf growth 96h inactive.
Cc1ccc(-c2ccc(C(=O)NCc3ccccc3)o2)c2ccccc12 was read as HCMV antiviral inactive, Shiga inhibitor inactive, Pf growth 48h inconclusive, CHX counter inactive and Pf growth 96h 10µM.
For COc1cccc(CNC(=O)CC(NC(=O)c2ccccc2)c2ccccc2)c1 (centres undefined) the results were HCMV antiviral inactive, Pf growth 48h inactive and Pf growth 96h inactive.
Cc1nn(Cc2cccc(C(=O)Nc3ccn(Cc4c(F)c(F)cc(F)c4F)n3)c2)c(C)c1[N+](=O)[O-] was read as HCMV antiviral inactive, Shiga inhibitor inactive, CHX counter inactive and Pf growth 96h 13µM.
`CC(Oc1ccc2c3c(c(=O)oc2c1)CCCC3)C(=O)NC1CC(C)(C)NC(C)(C)C1` (centres undefined) gave HCMV antiviral inactive, Shiga inhibitor inactive, Pf growth 48h 15µM, CHX counter inactive and Pf growth 96h 9.3µM.
C=CCNC(=O)c1cc(-c2ccc3c(c2)OCO3)on1 was read as HCMV antiviral inactive, Shiga inhibitor inactive, Pf growth 48h inactive, CHX counter 35 and Pf growth 96h inactive.
For CCOc1ccc(S(=O)(=O)n2c([N+](=O)[O-])cnc2C)c(C)c1C the results were HCMV antiviral inactive, Shiga inhibitor inactive, Pf growth 48h inactive, CHX counter inactive and Pf growth 96h inactive.
Screening CCCCC(=O)Nc1ccc2nc(SCC(=O)N3CCc4ccccc43)sc2c1 returned HCMV antiviral inactive.
`CC(=O)c1cccc(NC(=O)C2CC(=O)N(c3cccc(C)c3C)C2)c1` (centres undefined) gave HCMV antiviral inactive, Shiga inhibitor inactive, Pf growth 48h 1.47µM, CHX counter inactive and Pf growth 96h inactive.
OC(CNCC1CCCO1)Cn1c2ccc(Cl)cc2c2cc(Cl)ccc21 (centres undefined) was read as HCMV antiviral inactive, Shiga inhibitor inactive, Pf growth 48h 0.37µM, CHX counter inactive and Pf growth 96h inactive.
`CCn1c(CSc2nnc(C)n2-c2ccccc2)nc2cc(S(=O)(=O)N(C)C)ccc21` gave HCMV antiviral inactive, Shiga inhibitor inactive, Pf growth 48h inactive, CHX counter inactive and Pf growth 96h inactive.
NC(=S)NN=C(c1ccc(Br)cc1)C1CC1 was read as HCMV antiviral inactive.
COC(=O)c1cccc(NC(=O)CCc2ccccc2)c1 was read as HCMV antiviral inactive, Shiga inhibitor 57.5, Pf growth 48h inactive, CHX counter 57.6 and Pf growth 96h inactive.
O=C(COC(=O)c1cc(S(=O)(=O)N2CCOCC2)ccc1O)Nc1ccc2c(c1)OCO2 was read as HCMV antiviral inactive.
`C=CCSc1n[nH]c(-c2ccc(OCCC)cc2)n1` gave HCMV antiviral inactive, Shiga inhibitor 125, Pf growth 48h inactive, CHX counter 50 and Pf growth 96h inactive.
For Cc1cc(C2=CC(=O)C[C@H](c3ccc(F)cc3)C2)ccc1F the results were HCMV antiviral -61.8.
For Cc1ccc(SCC(=O)N2CCN(c3ccccn3)CC2)cc1 the results were HCMV antiviral inactive, Shiga inhibitor 52.2, Pf growth 48h inactive, CHX counter 18.1 and Pf growth 96h inactive.
CCCCNc1cc(C)nc(NCc2ccccc2)n1 was read as Shiga inhibitor inactive, Pf growth 48h 1.5µM, CHX counter inactive and Pf growth 96h 0.83µM.
CCCC(=O)NC(c1ccccc1)c1ccc2cccnc2c1O (centres undefined) was read as HCMV antiviral -102, Pf growth 48h 2.3µM, CHX counter inactive and Pf growth 96h inconclusive.
Screening NC(=O)c1ccc(Sc2nnc(-c3cccs3)n2CC2CCCO2)c([N+](=O)[O-])c1 (centres undefined) returned HCMV antiviral inactive, Shiga inhibitor inactive, Pf growth 48h inactive, CHX counter inactive and Pf growth 96h inactive.
Screening CS/C(N)=N/N=C/c1cc(C)ccc1O returned HCMV antiviral inactive, Shiga inhibitor 61, Pf growth 48h inactive, CHX counter 38 and Pf growth 96h inactive.

Screens from PubChem.
